Source: PubChem BioAssay (National Center for Advancing Translational Sciences (NCATS))
The list is not random: actives were taken first. Their share in the collection is about 4.1%.
TSHR agonist: TSH receptor (human) agonism | P16473 | HEK293-CNG-TSHR cells (CNG channel as cAMP sensor), membrane potential dye, cAMP | Potency, µM (doses to about 57.1 µM), inactives show at the top dose activation, most hits filed as activators | hit rate 0.48% among 73,000; active means well fitted activation curve with a large enough effect in the main read-out, with a control signal flat, not every such curve was filed as active; inconclusive means small, poorly fitted or top-dose-only effect, or a change in a side signal; inactive means no such curve, though single readings can be large or run the other way; % of control where 0% means no effect;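 further: the control signal comes from parental cells without the receptor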
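cAMP rise detected as CNG-channel membrane depolarization by fluorescent dye (emission 590 nm), 30 min after compound, following 60 min dye loading containing 100 uM RO 20-1724 at room temperature. Cells: TSHR/CNG HEK 293, with parental CNG HEK 293 as control.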
Ub-GFP proteasome: inhibits proteasome, raising ubiquitin-GFP reporter fluorescence. 67,000 tested, under 10 active. AID 526. Potency, µM (series often up to 45.9 µM), for the others: at the highest dose activation (GFP accumulation), most hits filed as activators. Ubiquitin-GFP reporter cells, proteasome inhibition, GFP fluorescence; response scale: untreated = 0%, 10 µM MG-132 = 100%; active means well fitted activation curve with a large enough effect, not every such curve was filed as active; inconclusive means small, poorly fitted or top-dose-only effect, or another doubt; inactive means no such curve, though single readings can be large or run the other way
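Reporter cells (U2OS, ubiquitin-G76V-GFP fusion) are plated overnight, then treated 4 hr at 37 °C with compound titrations from 46 uM down to 2.9 nM. Activity is scaled against untreated cells and 10 uM MG-132.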
USP2a inhib: inhibitors of human ubiquitin-specific protease USP2a. O75604. USP2a enzymatic assay, qHTS inhibition. Potency, µM (highest dose often 38.3 µM), without a hit: top-dose activity change, negative = inhibition, usual class: inhibitors. hit rate 0.1% among 60,000. AID 927; further: nearly all actives have a fitted effect of over 60% in size
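USP2 core (20nM final) preincubated 30 min RT with compound, then Ub-PLA2 20nM and NBD C6-HPC 20uM final added; buffer 20mM Tris-HCl pH 8.0, 2mM CaCl2. Fluorescence Ex 460/Em 535 read at 0 and 2.5 h; normalized to NEM.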
HEK293 cAMP cs: raises cAMP in parental HEK293 cells, TSHR agonist counter-screen; parental HEK293 CNG cAMP sensor, membrane potential fluorescence; Potency, µM (highest dose often 57.1 µM), inactives show top-dose activation, actives largely listed as activators; hit rate 2.5% among 73,000; further: % of control where 0% means no effect; nearly all actives have a fitted effect of over 55% in size
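Parental HEK 293 cells stably expressing a modified CNG channel (no TSHR) report cAMP rise as membrane depolarization. Membrane potential dye with 100 uM RO 20-1724 was loaded for 60 min at room temperature, then compound added for 30 min; fluorescence read at 590 nm.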
PK Bst: modulators of Bacillus stearothermophilus pyruvate kinase; Potency, µM; purified pyruvate kinase, luminescence ATP production; ribose 5-phosphate activator present at AC10; hit rate 1.2% among 51,000; in the data active means potency below about 11 µM; inconclusive means mostly about 12 µM to 25 µM;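 the screen sought inhibitors and activators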;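 further: scaled between full activation by ribose 5 phosphate and full inhibition by luteolin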
GBA activity: human lysosomal glucosylceramidase modulation; P04062; Potency, µM; purified enzyme, resorufin glucoside fluorescence (screen aimed at inhibitors), 20 min; hit rate 1.1% among 48,000; AID 360; in the data active means potency below about 15 µM; inconclusive means mostly about 16 µM to 33 µM;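 further: the screen sought inhibitors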
Target sequence (P04062 whole entry, looked up): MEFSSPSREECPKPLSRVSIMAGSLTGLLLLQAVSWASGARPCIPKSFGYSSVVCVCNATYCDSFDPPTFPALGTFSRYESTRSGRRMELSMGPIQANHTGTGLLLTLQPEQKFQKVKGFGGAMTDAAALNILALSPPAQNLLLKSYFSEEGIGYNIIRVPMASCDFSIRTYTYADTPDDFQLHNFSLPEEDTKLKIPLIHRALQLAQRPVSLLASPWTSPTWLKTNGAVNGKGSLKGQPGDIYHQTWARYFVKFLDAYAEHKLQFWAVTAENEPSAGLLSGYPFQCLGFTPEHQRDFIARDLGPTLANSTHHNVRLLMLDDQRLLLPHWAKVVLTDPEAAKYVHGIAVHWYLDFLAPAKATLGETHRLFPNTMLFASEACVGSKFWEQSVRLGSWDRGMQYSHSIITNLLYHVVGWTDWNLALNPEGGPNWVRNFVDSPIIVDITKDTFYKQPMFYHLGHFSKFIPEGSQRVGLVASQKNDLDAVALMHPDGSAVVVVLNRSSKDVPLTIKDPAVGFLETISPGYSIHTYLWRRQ
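Compounds titrated against 0.2 nM normal enzyme, 30 uM resorufin beta-D-glucopyranoside substrate, citrate/phosphate buffer with taurocholate and tween-20, pH 5.9. Reaction ran 20 min at room temperature; fluorescence (Ex 548/Em 600) gave AC50.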
Active calls of the source: *; i = inactive; ? = inconclusive; / = no result given; [ ] = dose if it differs, or a comment. Unless noted, the call rests on the fitted dose curve; in most records, active means well fitted curve in the direction sought with a large enough effect; inconclusive means small, poorly fitted or top-dose-only effect, or another doubt; inactive means no such curve, though single readings can be large; an effect the other way counts as inactive or inconclusive. Potency means the concentration at half of the fitted maximal effect.

SMILES	TSHR agonist	Ub-GFP proteasome	USP2a inhib	HEK293 cAMP cs	PK Bst	GBA activity
CCOC(=O)CSC1=C(C#N)C(c2ccccc2)C(C(C)=O)=C(C)N1 (centres undefined)	-7.0%	0.9%	1.0%	20.4%	>57	>76.9
COc1ccc(NC(=O)Cn2nnc(-c3ccccc3NC(=O)c3cccs3)n2)cc1	25.1µM*	-2.1%	0.5%	2.2%	>57	>76.9
Clc1ccc(OCc2nn3c(-c4ccco4)nnc3s2)c(Cl)c1	?	1.5%	8.8%	31.6µM*	>57	>76.9
CCOC(=O)C1=C[C@@]2(CC)CCCN3CCc4c(n1c1ccccc41)C32 (some centres undefined)	/	/	4.1%	/	/	/
CCCCNC(=O)c1ccc(Cc2nc3ccccc3[nH]2)cc1	-8.1%	/	/	-16.4%	/	/
O=C(O)C[C@H](Cc1ccccc1Cl)C(=O)O	2.2%[11.4 µM]	-8.5%[9.17 µM]	/	2.9%[11.4 µM]	/	/
Cc1cc(-n2c(C)cc(C(=O)CSc3nnnn3-c3ccccc3)c2C)no1	20µM*	-6.6%	11.5%	23.6%	>57	>76.9
O=C(O)C(NS(=O)(=O)c1cccc2cccnc12)c1ccccc1 (centres undefined)	-4.7%	11.3%	/	1.6%	/	/
CCn1c(NC(=O)c2cccs2)nc2ccccc21	?	3.3%	8.4%	15.8µM*	/	>76.9
O=c1cc(CSc2ccc(Cl)cc2)nc2nc[nH]n12	?	3.7%	-2.3%	10µM*	/	>76.9
CCN(Cc1ccccc1)Cc1cc(OC)cc(OC)c1	?	11.9%[9.17 µM]	-0.6%[7.66 µM]	5.01µM*	/	/
CCC1Oc2ccc(C)cc2N(CC(=O)NCCC2=CCCCC2)C1=O (centres undefined)	?	4.2%	9.7%	6.31µM*	>57	>76.9
C[C@@H](C(=O)Nc1ccc2ccccc2c1)[C@@H]1C[C@@]1(C)[C@@H](NC(=O)c1ccncc1Cl)c1ccccc1	9.7%	/	/	9.2%	/	/
COc1ccccc1N1CCN(c2nc(C)nc3c2oc2ccccc23)CC1	?	-3.4%	16.0%	25.1µM*	>57	>76.9
CCOC(=O)c1cc2occc2n1CC(=O)NC1CCCCC1C (centres undefined)	?	3.9%	-7.2%	12.6µM*	>57	>76.9
COc1ccccc1-c1ccc2ncnc(Nc3ccccc3)c2c1	?	0.7%	168.4%	15.8µM*	/	/
COc1cccc(N2CCN(Cc3nc(N)nc(Nc4ccccc4OC)n3)CC2)c1	18.5%	-0.1%	33.8%	13.8%	>57	3.91*
CN(C)CCCNc1ncnc2nc[nH]c12	-3.0%[11.4 µM]	0.0%[9.17 µM]	/	5.6%[11.4 µM]	/	/
Cc1nnc(SC(C)C(=O)Nc2ccc3c(c2)OCCO3)s1 (centres undefined)	2.5%	3.8%	2.0%	1.6%	>57	>76.9
CCCn1c(C)nc2c(NCCCN(C)C)nc(C)nc21	5.8%	-4.2%	/	2.0%	/	/
Cc1nc2scc(-c3cccs3)c2c(=O)n1-n1cccc1	?	-9.4%	29.4%	31.6µM*	/	/
COC(=O)c1sccc1NC(=O)c1ccoc1C	20.9%	12.5%	/	29.6%	/	/
O=S(=O)(Nc1cccnc1)c1ccc(C2CCCCC2)cc1	?	-0.2%	7.9%	25.1µM*	>57	>76.9
O=C(O)c1cc(=O)c2ccc(Cl)cc2[nH]1	8.1%	-4.4%	-2.3%	-0.7%	/	/
COc1ccc2c(c1)c(CC(=O)O)c(C)n2Cc1ccc(F)cc1	?	-3.3%	10.9%	?	/	/
SMILES	TSHR agonist	Ub-GFP proteasome	USP2a inhib	HEK293 cAMP cs	PK Bst	GBA activity
C=C1CC[C@@H]2[C@](C)(CC[C@@H](O)[C@]2(C)CO)[C@@H]1C/C=C1/C(=O)OC[C@H]1O	4.9%	-1.3%	/	0.6%	/	/
CCCC(c1nnnn1Cc1ccccc1)N1CCN(c2ccccc2OC)CC1 (centres undefined)	?	7.7%	-24.5%	10µM*	>57	>76.9
COc1ccc(C(=O)N2CCC3(CC2)CN(C(=O)Nc2cccc(C#N)c2)C3)cc1	/	-0.2%	85.2%	11.7%	/	/
O=c1c(-c2cccs2)nc2cnc(N3CCNCC3)nc2n1CCc1ccccc1	?	-8.6%	195.5%	-35.7%	/	/
C[C@@H](C(=O)Nc1ccc2ccccc2c1)[C@H]1C[C@]1(C)[C@H](NC(=O)c1cnccn1)c1ccccc1	?	/	/	15.8µM*	/	/
CC(C)c1ccc(-c2nnn(CCC(=O)O)n2)cc1	-3.8%	-2.1%	?	21.5%	/	>76.9
Cc1ccc(S(=O)(=O)NC(=O)NN2CC3CCCC3C2)cc1 (centres undefined)	/	/	-10.4%	/	/	/
COc1ccc(NC(=O)N2CC3(CCN(C(=O)c4c(C)noc4C)CC3)C2)cc1	?	5.3%	-23.3%	12.6µM*	/	/
O=C(NCc1ccccn1)[C@H]1C[C@@H]1[C@H](NP(=O)(c1ccccc1)c1ccccc1)c1ccccc1	13.6%	/	/	27.0%	/	/
O=C(Nc1ccc2nc(-c3ccco3)[nH]c2c1)c1cccs1	12.4%	-6.7%	34.5%	6.6%	10.1*	>76.9
CC(=O)OCC1OC(C#Cc2ccc(C)cc2C)C=CC1OC(C)=O (centres undefined)	7.7%[11.4 µM]	/	/	0.6%[11.4 µM]	/	/
CCCn1c(N2CCN(S(=O)(=O)Cc3ccccc3)CC2)nc2ccccc21	?	7.2%	-4.7%	25.1µM*	>57	>76.9
Cc1cccc(N2CSC3=C(C#N)C(c4ccc(C)o4)CC(=O)N3C2)c1 (centres undefined)	1.7%	-4.3%	?	-3.8%	>57	15*
COc1cc(-c2nnc(SCC(=O)c3ccc(C)cc3)o2)cc(OC)c1OC	?	-3.7%	17.1%	?	>57	i
Cc1ccc(Cl)cc1N1CCN(Cc2nnnn2C2CCCCC2)CC1	?	-1.0%	-23.4%	12.6µM*	>57	?
O=C(Nc1ccc2nc(-c3ccco3)[nH]c2c1)c1ccco1	7.7%	11.3%	-0.1%	22.8%	10.3*	>76.9
c1ccc2c(N3CCCCC3)nc(N3CCCC3)nc2c1	?	-0.9%	-2.1%	12.6µM*	>57	i
CCOC(=O)C1=C(C)NC(C)=C(C(=O)OCC)C1c1ccc(OC)cc1	23.1%	-2.6%	1.7%	3.9%	>57	?
Oc1c(-c2cc(-c3ccco3)[nH]n2)ccc2ccccc12	-14.4%	6.6%	-20.3%	-26.4%	8.33*	>76.9
COc1cccc(NC(=O)c2oc3ccccc3c2NC(=O)C(C)(C)C)c1	?	-9.8%	2.0%	1µM*	>57	/
COCC(=O)N1CCC2(CC1)CCN(c1ccccn1)CC2	21.8%	1.8%	-5.2%	-7.9%	/	/
COc1ccccc1C(=O)Nc1ccc(N2CCN(S(C)(=O)=O)CC2)cc1	-8.4%	-3.4%	13.8%	2.7%	/	>76.9
N[C@@H](C(=O)O)[C@H](O)C(=O)O	10.3%	6.5%	/	1.6%	/	/
C#C[C@]1(OC(C)=O)CCC2C3CCC4=CC(=O)CCC4C3CC[C@]21C (some centres undefined)	/	/	6.1%	/	/	/
